# Source: PubChem BioAssay (NCATS)
# Unmarked numbers belong to inactive results. Inconclusive results are not listed. Entries that show only a call come without a potency. Activity calls are given as the source filed them. Calls come from the whole dose curve; as a rule, active = well fitted curve in the direction sought with a large enough effect; inconclusive = small, poorly fitted or top-dose-only effect, or another doubt; inactive = no such curve, though single readings can be large; an effect the other way counts as inactive or inconclusive.
# Tests used:
# [1] = qHTS to identify inhibitors of the type 1 interferon - major histocompatibility complex class I in skeletal muscle: primary screen against the NCATS Pharmaceutical Collection (AID 1347407);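 note: luminescence of HiBiT knocked into endogenous HLA-B as interferon-induced MHC class I level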
# Method in brief: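 Immortalized human myoblasts (C25cl48) with HiBiT knocked into endogenous HLA-B*08:01 were stimulated with 4.0 ng/ml IFN-beta and treated with compounds ([…] top 46 uM) for 24 hrs at 37 C. HiBiT lytic luminescence read.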
# [2] = target: Protein phosphatase 1D (Homo sapiens) (UniProt O15297); assay: RapidFire Mass Spectrometry qHTS Assay for Modulators of WT P53-Induced Phosphatase 1 (WIP1) (AID 1347424);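 note: amount of dephosphorylated VEPPL-S-QETFS peptide product formed by WIP1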; note: potency is the fitted concentration of half-maximal effect; for activity change, negative = inhibition: series mostly up to about 63 µM
# Method in brief: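 10 nM WIP1 preincubated with compounds 1 hr at room temperature in pH 7.5 Tris buffer with 30 mM MgCl2, 1 mM TCEP; 2 uM VEPPL-pS-QETFS phosphopeptide for 5 min, formic acid quench; dephosphorylated product quantified by RapidFire MS against labelled standard.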
# [3] = target: Protein phosphatase 1D (Homo sapiens) (UniProt O15297); assay: Rhodamine-PBP qHTS Assay for Modulators of WT P53-Induced Phosphatase 1 (WIP1) (AID 1347425)
# Method in brief: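 5 nM WIP1 + 10 uM Rh-PBP, 50 mM Tris pH 7.5, 30 mM MgCl2, 1 mM TCEP, 0.1 mM EGTA, BSA; cpds pinned, 1 hr RT; + 10 uM phosphopeptide; fluorescence 1-min reads x 11 min; delta = f1 - f0.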
# [4] = qHTS to identify inhibitors of the type 1 interferon - major histocompatibility complex class I in skeletal muscle: primary screen against the NCATS LOPAC collection (AID 1347405);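 note: lytic HiBiT luminescence reporting HLA-B protein level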; note: potency is the fitted concentration of half-maximal effect
# Method in brief: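 Cells: C25cl48 human myoblasts, HiBiT-tagged HLA-B*08:01, stimulated with IFN-beta 4.0 ng/ml. Compounds are titrated 1:4.3 over 7 points from 46 uM final and incubated 24 hrs; endogenous MHC class I is quantified by HiBiT lytic luminescence.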
# [5] = qHTS for inhibitors of adenylyl cyclases using a fission yeast platform: a pilot screen against the NCATS LOPAC library (AID 1347410)
# Method in brief: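 S. pombe CHP2027 (AC9-GNAS-PDE4D2) carrying PKA-repressed fbp1-GFP, incubated 18 h at 30C in EMM with LOPAC compounds at up to 57 uM. GFP gain-of-signal read by laser scanning cytometry; DMSO negative control.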
# [6] = qHTS to identify inhibitors of the type 1 interferon - major histocompatibility complex class I in skeletal muscle: primary screen against the NCATS Mechanism Interrogation Plate v5.0 (MIPE) Libary (AID 1347411); note: nearly all actives have a fitted effect of over 65% in size; note: potency is the fitted concentration of half-maximal effect
# Method in brief: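 Cells were genome-edited human myoblasts carrying a HiBit tag on endogenous HLA-B. They were treated with IFN-beta (4.0 ng/ml) and titrated compounds (top 46 uM) for 24 hrs before lytic HiBiT detection.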
# Chain of Protein phosphatase 1D (Homo sapiens) (O15297 whole entry, looked up): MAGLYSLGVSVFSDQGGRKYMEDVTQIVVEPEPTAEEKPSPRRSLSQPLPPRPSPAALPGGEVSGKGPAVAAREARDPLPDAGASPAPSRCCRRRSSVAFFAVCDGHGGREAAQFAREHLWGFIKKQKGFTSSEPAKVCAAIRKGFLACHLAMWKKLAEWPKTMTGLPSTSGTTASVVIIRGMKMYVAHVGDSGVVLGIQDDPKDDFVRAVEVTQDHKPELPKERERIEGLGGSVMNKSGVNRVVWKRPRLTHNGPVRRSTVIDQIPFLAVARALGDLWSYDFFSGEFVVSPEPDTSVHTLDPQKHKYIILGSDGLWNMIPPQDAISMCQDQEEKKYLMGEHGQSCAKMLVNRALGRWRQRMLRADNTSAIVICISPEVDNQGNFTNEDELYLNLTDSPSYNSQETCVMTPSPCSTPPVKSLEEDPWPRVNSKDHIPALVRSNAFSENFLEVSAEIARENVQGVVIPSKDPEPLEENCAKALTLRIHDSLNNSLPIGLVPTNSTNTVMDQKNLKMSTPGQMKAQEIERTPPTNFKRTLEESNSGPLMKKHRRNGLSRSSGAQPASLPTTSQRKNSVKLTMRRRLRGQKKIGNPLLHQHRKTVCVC
smiles,measurement,setting,value
C=CC(=O)NCNC(=O)C=C,outcome,[1],inactive
same,Potency,[2],inactive
same,outcome,[3],inactive
O=C(O)COc1ccccc1,outcome,[1],inactive
same,Potency,[2],inactive
same,outcome,[3],inactive
NC(N)=NOCCC(N)C(=O)O (centres undefined),Potency,[4],inactive
same,outcome,[5],inactive
CC(C)(C)C(O)C(Oc1ccc(Cl)cc1)n1cncn1 (centres undefined),outcome,[1],inactive
same,Potency,[2],inactive
same,outcome,[3],inactive
CC(C)Oc1cccc(NC(=O)c2ccccc2C(F)(F)F)c1,outcome,[1],inactive
same,Potency,[2],inactive
same,outcome,[3],inactive
C[C@]12CCC3C(CC[C@H]4C[C@H](O)CC[C@]34C)C1CC[C@@H]2C(=O)CO (some centres undefined),Potency,[4],inactive
same,outcome,[5],inactive
CC1(C)CC/C(=C/c2ccc(Cl)cc2)C1(O)Cn1cncn1 (centres undefined),outcome,[1],inactive
same,Potency,[2],inactive
same,outcome,[3],inactive
O=[N+]([O-])c1c(Cl)c(Cl)cc(Cl)c1Cl,outcome,[1],inactive
same,Potency,[2],inactive
same,outcome,[3],inactive
O=C(N[C@H]1CN2CCC1CC2)c1ccc(Cl)cc1,Potency,[4],inactive
same,outcome,[5],inactive
same,Potency,[6],inactive
CC(O)CN1CCN(CC(=O)[O-])CCN(CC(=O)[O-])CCN(CC(=O)[O-])CC1.[Gd+3] (centres undefined),outcome,[1],inactive
same,Potency,[2],inactive
same,outcome,[3],inactive
CC[C@@H](C(N)=O)N1CCCC1=O,Potency,[4],inactive
same,outcome,[5],inactive
same,Potency,[6],inactive
COC(=O)c1cncn1C(C)c1ccccc1 (centres undefined),outcome,[1],inactive
same,Potency,[2],inactive
same,outcome,[3],inactive
COC(=O)[C@@H](N)CCCN=C(N)N[N+](=O)[O-],Potency,[4],inactive
same,outcome,[5],inactive
same,Potency,[6],inactive
Nc1ccc([N+](=O)[O-])cc1,outcome,[1],inactive
same,Potency,[2],inactive
same,outcome,[3],inactive
O=S(=O)(c1ccc(Cl)cc1)c1ccc(Cl)cc1,outcome,[1],inactive
same,Potency,[2],inactive
same,outcome,[3],inactive
COc1nn(CSP(=S)(OC)OC)c(=O)s1,outcome,[1],inactive
same,Potency,[2],inactive
O=C1C(I)=CC(=C(c2cc(I)c(O)c(I)c2)c2ccccc2C(=O)O)C=C1I,outcome,[1],inactive
CC[C@@]1(O)C(=O)OCc2c1cc1n(c2=O)Cc2cc3ccccc3nc2-1,Potency,[4],0.708 µM (active)
same,outcome,[5],inactive
same,Potency,[6],2.08 µM (active)
CC(C)Oc1cccnc1N(C)C1CCN(Cc2ccccc2)CC1,Potency,[4],inactive
same,outcome,[5],inactive
CCC(=O)O[C@@H]1C=C2CCC3C(CCC4(C)C3CC[C@@H]4OC(=O)CC)C2CC1 (some centres undefined),outcome,[1],inactive
same,Potency,[2],inactive
same,outcome,[3],inactive
O=S(=O)(O)C(F)(F)C(F)(F)C(F)(F)C(F)(F)C(F)(F)C(F)(F)C(F)(F)C(F)(F)F,outcome,[1],inactive
same,Potency,[2],1.58 µM (active)
CCOCCOC(C)=O,outcome,[1],inactive
same,Potency,[2],inactive
same,outcome,[3],inactive
Cc1ccc(Cl)c(O)c1,outcome,[1],inactive
same,Potency,[2],inactive
same,outcome,[3],inactive
CCCN1CCO[C@@H]2c3cc(O)ccc3OC[C@H]21,Potency,[4],inactive
same,outcome,[5],inactive
same,Potency,[6],inactive
Clc1cnc(Oc2ccc(Oc3ncc(Cl)cc3Cl)cc2)c(Cl)c1,Potency,[4],inactive
same,outcome,[5],inactive
CCOP(=O)(NC(C)C)Oc1ccc(SC)c(C)c1 (centres undefined),outcome,[1],inactive
same,Potency,[2],inactive
same,outcome,[3],inactive
O=C(O)Cc1cnc[nH]1,Potency,[4],inactive
same,outcome,[5],inactive
NC(=O)CN1CC(O)CC1=O (centres undefined),Potency,[4],inactive
same,outcome,[5],inactive
S=C(SSC(=S)N1CCCCC1)N1CCCCC1,outcome,[1],inactive
same,Potency,[2],inactive
same,outcome,[3],inactive
CC(C)NCC(O)c1ccc([N+](=O)[O-])cc1 (centres undefined),outcome,[1],inactive
same,Potency,[2],inactive
same,outcome,[3],inactive
C[C@](O)(COc1ccc(C#N)cc1)C(=O)Nc1ccc(C#N)c(C(F)(F)F)c1,Potency,[6],inactive
CC(C)(C)NC[C@H](O)c1ccc(O)cc1Cl,outcome,[1],inactive
same,Potency,[2],inactive
same,outcome,[3],inactive
O=[N+]([O-])c1ccc([As](=O)(O)O)cc1,outcome,[1],inactive
same,Potency,[2],inactive
same,outcome,[3],inactive
Oc1ccc2c3c1O[C@H]1[C@@H](O)C=C[C@H]4[C@@H](C2)NCC[C@@]341,outcome,[1],inactive
same,Potency,[2],inactive
same,outcome,[3],inactive
CN[C@@H]1C[C@@H](c2ccc(Cl)c(Cl)c2)c2ccccc21,outcome,[5],inactive
Fc1cc(Br)ccc1CBr,outcome,[1],inactive
same,Potency,[2],inactive
same,outcome,[3],inactive
COc1ccc2c(c[n+](C)c3c4cc5c(cc4ccc23)OCO5)c1OC,outcome,[5],inactive
CC1=C(C(=O)O)N2C(=O)[C@@H](N)[C@H]2SC1,"activity change, negative = inhibition",[1],-3.5% [at 19 µM]
same,"activity change, negative = inhibition",[2],5.52% [at 26.6 µM]
same,"activity change, negative = inhibition",[3],6.57% [at 23.8 µM]
COc1ccc(C(c2ccc(OC)cc2)C(Cl)(Cl)Cl)cc1,outcome,[1],inactive
same,Potency,[2],inactive
same,outcome,[3],inactive
O=C(O)c1cc(Oc2ccc(C(F)(F)F)cc2Cl)ccc1[N+](=O)[O-],outcome,[1],inactive
same,outcome,[3],inactive
O=c1[nH]c2ccccc2n1C1CCN(Cc2ccc(-c3[nH]c4cc5ncnc5cc4nc3-c3ccccc3)cc2)CC1,Potency,[6],inactive
O=S(=O)(F)Cc1ccccc1,Potency,[6],inactive
OCCCBr,outcome,[1],inactive
same,Potency,[2],inactive
same,outcome,[3],inactive
CSCC[C@@H](NC(=O)[C@@H](Cc1ccccc1)NC(=O)CNC(=O)CNC(=O)[C@@H](N)Cc1ccc(O)cc1)C(=O)O,Potency,[6],inactive
O=C1C=CC[C@@H]2[C@H]3CCCN4CCC[C@@H](CN12)[C@@H]34,Potency,[6],inactive
O=C(O)COc1nc(Cl)c(Cl)cc1Cl,outcome,[1],inactive
same,Potency,[2],inactive
same,outcome,[3],inactive
Cc1cc(O)ccc1Cl,outcome,[1],inactive
same,Potency,[2],inactive
same,outcome,[3],inactive
CCNC(=O)CC1N=C(c2ccc(Cl)cc2)c2cc(OC)ccc2-n2c(C)nnc21 (centres undefined),Potency,[6],inactive
ClC1=C(Cl)[C@]2(Cl)[C@@H]3[C@@H]4C[C@@H]([C@H]5O[C@@H]45)[C@@H]3[C@@]1(Cl)C2(Cl)Cl,outcome,[1],inactive
same,outcome,[3],inactive
O=C(Nc1ccccc1-c1ccc(Cl)cc1)c1cccnc1Cl,outcome,[1],inactive
same,Potency,[2],inactive
same,outcome,[3],inactive
CCC1(CCC(C)C)C(=O)NC(=O)NC1=O,outcome,[1],inactive
same,Potency,[2],inactive
same,outcome,[3],inactive
Nc1ccc(Cl)cc1,outcome,[1],inactive
same,Potency,[2],inactive
same,outcome,[3],inactive
CN1[C@H]2CC(O)C[C@H]1[C@H]1O[C@H]12 (some centres undefined),Potency,[6],inactive
